Structures are written as SMILES. About 83,000 compounds went through this panel and 20% of them were active in at least one assay; those are over-represented in the sample as a whole.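 Cells were grown in 96-well plates and exposed to the test compound at a single concentration for 48 hours; results are reported as percent growth, with values below 10 considered active.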 Values without a mark were called inactive. Active and inactive are the calls of the source.

For this test, the system named is HL-60(TB) leukemia. Put plainly: NCI-60 one-dose screen, 48 h (100 = growth as untreated, 0 = no growth, -100 = all killed). Conditions: 10 µM unless noted.
Turning to `O=C1/C(=C/C2=Cc3ccccc3OC2)SC(=S)N1c1ccc(F)cc1`, the growth is 95.2%.
The result for `CCNC(=O)Oc1ccc(/C(=C(/C)c2ccc(Cl)cc2)c2ccc(OCCN3CCCCCC3)cc2)cc1` reads 1.41% (active).
As to `CS(=O)(=O)c1ccc(-c2nn(-c3ccccc3)cc2/C=C/C(=O)c2ccc(Br)cc2)cc1`, the growth was 51.9%.
`Clc1ccc(Cc2nnc3sc(-c4cccnc4)nn23)cc1`: the growth is 97.2%.
As for `CC(C)=CCC[C@](C)(O)[C@H]1CC[C@]2(C)[C@@H]1CC[C@@H]1[C@@]3(C)CCC(NC(=O)c4ccccc4C(=O)O)C(C)(C)[C@@H]3CC[C@]12C` (stereo partly specified), the figure is 90.2%; as for `CCOP(=O)(OCC)OC[C@]12CCC(C)(C)C=C1[C@H]1CC[C@@H]3[C@@]4(C)CC[C@H](OP(=O)(OCC)OCC)C(C)(C)[C@@H]4CC[C@@]3(C)[C@]1(C)CC2`, -22.1% (active).
